Results taken from the supplement of paper PMC6555819.

Legend:
Test in all cases: PBM binding z-score (relative to random genomic background probes); higher = stronger binding; sequences stand for … in GC…GCGATTGACAGCGTAGAATGAAGG
[1] = test system: PPARg:RXRa DBDmut IVT, anti-RXR (DBD mutation: RXRa K156A/R161A, NR concentration 270 nM, RXRa partner concentration 90 nM)
Method in brief: (§1)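 On custom Agilent 4×180K arrays, double-stranded probes with 34-nt variable regions carried direct-repeat seeds, single-nucleotide variants, half-site ablations or random human genomic background. Ligand-free nuclear receptor dimers were applied for 1 h, and binding was read with antibodies against each partner (one per run). Binding z-scores come from regression-normalized fluorescence, with the random background probes as reference.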

[2] = test system: PPARg:RXRa IVT, anti-PPARg (NR concentration 270 nM, RXRa partner concentration 90 nM)
Method in brief: as §1

[3] = test system: PPARg DBDmut:RXRa IVT, anti-PPARg (DBD mutation: PPARg1 K132A/R137A, NR concentration 270 nM, RXRa partner concentration 90 nM)
Method in brief: as §1

[4] = test system: PPARg DBDmut IVT, anti-PPARg (DBD mutation: PPARg1 K132A/R137A, NR concentration 270 nM)
Method in brief: as §1

[5] = test system: PPARg homodimer (NR concentration 180 nM)
Method in brief: as §1

[6] = test system: PXR:RXRa (NR concentration 270 nM, RXRa partner concentration 90 nM)
Method in brief: as §1

[7] = test system: PXR homodimer (NR concentration 270 nM)
Method in brief: as §1

[8] = test system: RARa:RXR (NR concentration 270 nM, RXRa partner concentration 90 nM)
Method in brief: as §1

[9] = test system: RARa homodimer (NR concentration 270 nM)
Method in brief: as §1

[10] = test system: RARb:RXRa (NR concentration 270 nM, RXRa partner concentration 90 nM)
Method in brief: as §1

| Sequence | PBM binding z-score [1] | PBM binding z-score [2] | PBM binding z-score [3] | PBM binding z-score [4] | PBM binding z-score [5] | PBM binding z-score [6] | PBM binding z-score [7] | PBM binding z-score [8] | PBM binding z-score [9] | PBM binding z-score [10] |
| --- | --- | --- | --- | --- | --- | --- | --- | --- | --- | --- |
| CAAACTAGGTCACGAAGGGTCAAAGTCGAATGAC | 8.44 | 9.09 | 5.43 | 4.14 | 6.07 | 6.48 | 1 | 7.14 | 2.56 | 5.29 |
| GCATATAGGTAATACAGGGTGAAAGTCCGATTGT | 4.15 | 3.22 | 1.15 | 0.404 | 1.08 | 0.411 | 0.164 | 1.35 | 0.52 | 0.281 |
| CCTTACGGGTGACTCCAGGTTATAGCATCGGAGT | 1.25 | 1.42 | -0.537 | -0.755 | 0.285 | 1.01 | 0.0547 | 1.22 | -0.139 | 0.499 |
| CAAACTAGGTCAGAGAGGTCAAAGTCCGTGCGTA | 7.7 | 8.02 | 1.22 | 0.373 | 4.15 | 6.24 | 10.2 | 6.29 | 2.07 | 4.84 |
| TCTCGGAGGACACGAAAGGTAAGAGCTCGACATC | 1.28 | -0.239 | -1.14 | -1.23 | -0.641 | -0.211 | -0.673 | -0.135 | -0.792 | 1.59 |
| TCTTCTAGGTCAACGATGGTCAGCTAATCTGCTA | 7.21 | 7.26 | 2.6 | 3.07 | 2.69 | 2.23 | 0.345 | 2.8 | 1.21 | 4.31 |
| GCTAGCAGGCCATGTGGGTCACTCAATGACGGGC | 2.25 | 3.4 | -0.133 | -0.744 | -0.23 | 0.289 | -0.533 | 0.567 | -0.664 | 1.26 |
| GCTATTAGTTGAAAGGGAAACCGAATGATTCTCG | 0.303 | 0.0307 | 0.646 | 0.468 | 0.766 | -0.0354 | 0.0349 | 0.204 | 1.17 | -0.128 |
| CCTCGGAGGACAACATGAGGTCAGAGCTGCCAGA | 0.44 | 0.437 | -0.816 | -1.02 | 1.69 | 2.8 | 0.437 | 2.67 | 0.194 | 3.04 |
| ACTTACGGGGCAACGAGGTTATAGCACGCGTATA | 2.66 | 2.16 | 0.904 | 0.257 | 0.811 | 1.62 | 0.644 | 1.73 | 0.365 | 1.63 |
| TCTTGTAGCTCAATAGAGGTTAAGAAAGTGCGCT | 0.915 | 0.506 | 0.592 | 0.551 | -0.185 | 2.46 | -0.163 | 1.28 | -0.147 | 0.573 |
| ATCTCTAGGTAATCAAGTTCAGTGAATGCCGAAC | 2.71 | 2.29 | 0.964 | 0.455 | 0.892 | 1.95 | 2 | 0.799 | 0.778 | 1 |
| CGTCCAAGGTCATAGCAGGTCAGTGAAGACAGAT | 3.54 | 4.67 | 0.604 | 1.12 | 3.76 | 6.05 | 2.47 | 5.07 | 1.79 | 5.09 |
| ATATGTAGGTTATCGTGTCATTCAGTTTGCGCAT | 7.74 | 7.44 | 2.49 | 2.15 | 1.76 | 1.17 | 0.812 | 1.16 | 0.933 | 1.32 |
| CCAACTAGGTCAAGGTCAAAGTCGGTTTGTGCCA | 8.26 | 8.03 | 1.26 | 1.36 | 4.31 | 5.31 | 2.55 | 5.24 | 3.41 | 5.3 |
| CCGACTGGGGCAGAAAGGTTACCATGCCATCCGG | 1.38 | 2.43 | -1.53 | -1.09 | 0.386 | 0.882 | -0.381 | 1.61 | -0.141 | 2 |
| CGAACTAGCTCATCCAGGACAGTGAATACATTGA | 0.221 | -0.126 | -0.227 | 0.607 | 0.205 | -0.344 | 0.167 | -0.0855 | -0.0939 | -0.208 |
| AATACAGGTTCACTAGGCCAGAGTAGGTACGAAT | 1.36 | 2.73 | 1.46 | 0.869 | 0.811 | 1.47 | 0.559 | 1.64 | 0.374 | 1.78 |
| TGAATGATGTTAAAGATCAGGGAACGTGGCGTCG | -0.672 | 0.00051 | 0.678 | 0.88 | 0.216 | -0.226 | 0.0908 | -0.242 | 0.502 | -0.0162 |
| CAGCCTAGGTCAAGGCCAGTATAGGAGGAACGTT | 2.48 | 2.33 | -0.75 | -0.631 | 0.784 | 1.3 | -0.176 | 1.93 | -0.377 | 4.07 |
| TGTCAAAGTACAAAGGTAACGTAAGTATCCACAC | -0.385 | 2.33 | 1.2 | 1.03 | 0.0149 | 0.587 | -0.194 | 1.04 | 0.713 | 1.67 |
| TTACCAAGGTGAAAGGTCGCTGATGCACGCCTTG | 2.44 | 5.19 | 0.53 | 0.614 | 1.28 | 3.66 | -0.522 | 5.46 | 0.386 | 3.12 |
| CCGAGTAGGTTATGGGGCATTCATGCAACGGTGA | 3.37 | 3.49 | -0.836 | 0.00847 | 0.908 | 0.114 | -0.204 | 0.175 | 0.24 | 0.981 |
| AATACTGGGTCACTAGGCCAGAGTAGGTACGAAT | 6.63 | 7.76 | 5.62 | 2.22 | 1.9 | 0.792 | 0.0229 | 1.53 | 0.983 | 3.19 |
